± gives the standard deviation.

The source of these data is the supplement of paper PMC10338343.

This assay concerns MILI (PIWIL2) piRISC loaded with piRNA #1 (26 nt). In words: pre-steady-state target cleavage rate (min^-1); guide: piRNA #1 5'p-UGAGGUAGUAGGUUGUAUAGUAUCCA; MIWI and MILI are mouse PIWI proteins and EfPiwi is from a freshwater sponge; tags in brackets are library labels; higher = faster piRNA-guided slicing of the target. The following applies: auxiliary factor: 500 nM mouse GTSF1. The method, boiled down:
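The pre-steady-state cleavage rate was obtained by Cleave-'n-Seq with a burst-and-steady-state fit. A transcribed, DNA-blocked target RNA library (0.1 nM) was mixed with 1 nM active affinity-purified piRISC carrying one synthetic guide, with or without 500 nM GTSF1 partner protein, in HEPES–potassium acetate buffer at 33 °C for 0–8 or 0–960 min. Uncleaved targets were sequenced and normalised to depth and to weakly complementary targets, with three trials pooled and k3 capped at 0.0001 min^-1.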
As to GGAGACCUAUGUAUACAAGCUACUACCACA, the “pre-steady-state target cleavage rate” value amounted to 0.177 ± 0.017. For GGAGACCAUACUAUACAACCUACAUGCUCA, the “pre-steady-state target cleavage rate” value is 0.134 ± 0.028. For GGAGACCUAUGUAUACAACCUACUUACCUCA the value was 0.0503 ± 0.0043.

For GGAGACCUUACUAUACAACCUAGCUACCUCA, the “pre-steady-state target cleavage rate” value came to 0.0317 ± 0.0069. Consider GGAGAGGAUACUUAACAACCUACUACCUCA, for which the “pre-steady-state target cleavage rate” value came out at 0.163 ± 0.013. For GGAGACCUAUGAAUAGAAGCUACUACCUCA the value was 0.0046 ± 0.0022; for GGAGACCUAUGAAAACAUCCUACUACCUCA, 0.00361 ± 0.0024; for GGAGACCAUACUAGUACAACCUACUACCUCA, 0.089 ± 0.011. Turning to GGAGACCUAACUAUUCAACCUACUACCACA, the “pre-steady-state target cleavage rate” value was 0.118 ± 0.022.

Take GGAGACCUAUCUAUACAACGUUCUACCUCA: the “pre-steady-state target cleavage rate” value stood at 0.00394 ± 0.0033. Regarding GGAGACCAUACAAUUCAACCUACUACCUCA, the “pre-steady-state target cleavage rate” value is 0.13 ± 0.013.

As to GGAGACCUAUGAUUACAACCUACUACCAUCA, the “pre-steady-state target cleavage rate” value is 0.00378 ± 0.0028. As to GGAGACCUAACUAUACAACCUACUAUCCUCA, the “pre-steady-state target cleavage rate” value worked out at 0.177 ± 0.047. As for GGAGACCUAUGUAUACAACCUACUAGCCUCA, the “pre-steady-state target cleavage rate” value turned out to be 0.0572 ± 0.013. Next, GGAGACCAUACUAUACAAGCUACAACCUCA: 0.212 ± 0.022.

Turning to GGAGACCUAACUAUUCAACCUACUACCUCA, the “pre-steady-state target cleavage rate” value turned out to be 0.138 ± 0.022.

As to GGAGACCUAACUAUACAACCUAGAACCUCA, the “pre-steady-state target cleavage rate” value was 0.00531 ± 0.005. Next, GGAGACCUAUCUUUACAACCUACUACCACA: 0.105 ± 0.016; GGAGACCAUACUAUACAACGAUCUACCUCA: less than 0.0001. Next, GGAGACCUAUGAUAUGAACCUACUACACUCA: less than 0.0001. Next, GGAGACCUAAGUAUACAACGUACUACCUCA: 0.0111 ± 0.0021; GGAGACCUAUGUAUGCAACCUACUACCUCA: 0.0637 ± 0.0095; GGAGACCUAUGUAUUCAACGUACUACCUCA: 0.00676 ± 0.0018.

On to GGAGACCUAACUAUAUCAACCUACUACCUCA, for which the “pre-steady-state target cleavage rate” value is 0.00944 ± 0.004. For the sequence GGAGACGAUUGUAUACAACCUACUACCUCA, the “pre-steady-state target cleavage rate” value was found to be 0.0734 ± 0.0068. Next, GGAGACGAUACAAUACAAGCUACUACCUCA: 0.236 ± 0.017; GGAGACCUAUCUAUAGCAACCUACUACCUCA: 0.0831 ± 0.016.

Consider GGAGACGAUAGUAUACAACCUUCUACCUCA, for which the “pre-steady-state target cleavage rate” value was 0.00961 ± 0.003. For GGAGACCUAUGUAUACAACCUACUACGAGA the value was 0.013 ± 0.0047. For “GGAGACCUAUGAUAUGUACCUACUACGAGA [g5:g13:cont:t1A]” the value was less than 0.0001; for GGAGACCUAUGAAUACUACCUACUACGUCA, 0.00344 ± 0.0026; for GGAGAGGAUACUAUACAUGGUACUACCUCA, 0.00387 ± 0.0028. Next, GGAGACGAUACUAUACGACCUACUACCUCA: 0.0963 ± 0.012; GGAGACCUUACUAUAGUUCCUACUACCUCA: 0.113 ± 0.0093; GGAGACCUAUCUAUACAAGGUACUACCUCA: 0.0563 ± 0.0083. Consider GGAGACCUUACUAAACAAGCUACUACCUCA, for which the “pre-steady-state target cleavage rate” value was found to be 0.231 ± 0.018.

Take GGAGACCUAUGAAUACAACCUACUACCUGA: the “pre-steady-state target cleavage rate” value turned out to be 0.00268 ± 0.0026. For GGAGACCUAUGUAUACAACCUACUUCGUCA the value was 0.0106 ± 0.0032; for GGAGACCUAUCAAUACAACCUACUACGUCA, 0.0134 ± 0.0044. For GGAGAGGAUUCUUUACAACCUACUACCUCA the value was 0.167 ± 0.013.
